Experimental findings from PubChem BioAssay AID493067 (National Center for Advancing Translational Sciences (NCATS), 2011) are described below.

Records with an inconclusive call do not appear. Activity calls are given as the source filed them. The call rests on the fitted dose curve; in most records, active means well fitted activation curve with a large enough effect; inconclusive means small, poorly fitted or top-dose-only effect; inactive means flat fitted curve, though single readings scatter.

The nature of the test: Confirmation Concentration-Response Assay for qHTS Assay for Epigenetic Modulators. The conditions noted are these: murine C127i LDR cells, GFP reporter derepression, 30 h; series mostly up to 46.1 µM. The text has this:
NIH Molecular Libraries Screening Centers Network [MLSCN] NIH Chemical Genomics Center [NCGC] MLSCN Grant: 1 X01 MH079860-01 Assay Provider: Elisabeth D. Martinez, University of Texas SW Medical Center NCGC Assay Overview: This assay, used for the primary screen, was employed here to confirm actives identified from the Locus Derepression (LDR) assay (PubChem AID 1865). The LDR assay detects the derepression of a GFP reporter that is stably integrated in a region of the genome of murine c127i mammary cells that is presumably silenced. Compounds that derepress or induce this reporter locus are identified by enumerating GFP positive cells using an Acumen Explorer Ex3 (TTP Labtech) laser-scanning microplate cytometer.
NCGC Assay Protocol Summary: Three hundred LDR cells in 5 uL per well were dispensed into black, clear-bottom 1536-well plates. Twenty-three nL compound was transferred to the assay plate and cells were incubated 30 hours at 37 C. Medium was removed, cells were washed two times with PBS, and GFP-positive cells were enumerated as fluorescent objects between the sizes of 20 to 120 um width and depth using an Acumen Explorer Ex3 (TTP Labtech) laser-scanning microplate cytometer. For further details, see Johnson, RL, Huang, W, Jadhav, A, Austin, CP, Inglese, J, Martinez, ED (2008). A quantitative high-throughput screen identifies potential epigenetic modulators of gene expression. Anal Biochem 375: 237-48.
Regarding `Cc1ccc(/C=[N+](\[O-])c2ccc(N(C)C)cc2)c2nsnc12`, the Potency entry is “inactive”.
Turning to `Cc1cc(N2CCN(c3ccc([N+](=O)[O-])c4cccnc34)CC2)c2ccccc2n1`, the Potency was 12.6 µM (active).
With `CC1=C/C(=N\NC(=S)Nc2cccnc2)CC(C)(C)C1`, the Potency is 3.16 µM (active).
In the case of `Cc1cccn2c(=O)c(/C=C3\SC(=S)N(CC(C)C)C3=O)c(NCCCOC(C)C)nc12`, the Potency is 3.55 µM (active).
The same measure for `COc1ccc2c(C)nc(Nc3nc(-c4ccccc4)cc(=O)[nH]3)nc2c1`: 4.47 µM (active); for `O=C(O)CCCCCN1C(=O)/C(=C\c2ccc(-c3ccc(Cl)cc3)o2)SC1=S`: 7.94 µM (active).
As to `CC(=O)[C@H](CC(C)C)NC(=O)[C@@H](CC(C)C)NC(=O)[C@H](CC(C)C)NC(=O)OCc1ccccc1`, the Potency is 3.98 µM (active).
In the case of `Cc1nc(CSc2nsc(/C=C/N(C)C)c2C#N)cs1`, the Potency entry is “inactive”.
Consider `O=C(CSc1cccc[n+]1[O-])c1ccccc1Br`, for which the Potency was 25.1 µM (active).
Regarding `COCCNC(=S)N/N=C(\C)c1ccccc1O`, the Potency is 6.31 µM (active).
`CCOc1ccc(NC(=O)c2nc(S(=O)(=O)Cc3ccccc3F)ncc2Cl)cc1`: the Potency entry is “inactive”.
As to `CCc1nnc(NC(=O)c2cccc(C(=O)Nc3nnc(CC)s3)n2)s1`, the Potency was 7.94 µM (active).
In the case of `CCc1ccc(NC(=O)C2CCC(CNS(=O)(=O)c3ccc4c(c3)CC(C)N4C(C)=O)CC2)cc1` (stereo not drawn), the Potency entry was “inactive”.
On to `CCOn1c(=O)c[n+]([O-])c2ccccc21`, for which the Potency entry is “inactive”.
With `CCOC(=O)c1cc2c(=O)n3ccccc3nc2n(Cc2ccco2)c1=NC(=O)c1ccc(Br)cc1`, the Potency was 15.8 µM (active).
As to `S=C(Nc1ccccc1)c1ccccn1`, the Potency was 15.8 µM (active).
`CN(c1ccccc1)S(=O)(=O)c1nnc(NC(=O)c2ccccc2)s1`: the Potency entry was “inactive”.
Next, `Oc1ccc(Br)cc1C=Nc1ccc2c3c(cccc13)CC2`: “inactive”.
Take `COc1cccc(/C=N/Nc2nc(Nc3ccccc3)nc(-n3nc(C)cc3C)n2)c1O`: the Potency was 3.98 µM (active).
Turning to `CCN(CC)c1ccc2c(c1)oc(=O)c1c(Cl)cc(=O)oc12`, the Potency was 3.98 µM (active).
Turning to `N#CC1=C(N)n2c(s/c(=C\c3cccs3)c2=O)=C(C#N)C1c1cccs1` (stereo not drawn), the Potency was 15.8 µM (active).
As for `N#Cc1sc2nc(-c3ccccc3)cc(C(F)(F)F)c2c1N`, the Potency was 15.8 µM (active).
Next, `CN(C)S(=O)(=O)c1ccc2c(c1)/C(=C/c1cc3c([nH]1)CCCC3)C(=O)N2`: 14.1 µM (active).
